# Experimental data from PubChem BioAssay (Tox21).
# A number with no mark means an inactive call. Records with an inconclusive call do not appear. A call without a number means that no potency is given here. Calls of active or inactive are those of the source. Unless noted, calls come from the whole dose curve.
# Key:
# [1] = qHTS assay to identify small molecule antagonists of the sonic hedgehog signaling (Shh) pathway (AID 1259369); note: nearly all actives have a fitted effect of over 45% in size
# Procedure, shortened: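 Antagonist mode: compound added to 3T3 Gli1-Luc cells followed by conditioned-medium stimulation, 24 h at 37 C, 5% CO2. Inhibition taken as loss of Gli1-driven luciferase luminescence.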
# [2] = target: Estrogen receptor beta (Homo sapiens) (UniProt Q92731); experiment: qHTS assay to identify small molecule antagonists of the estrogen receptor beta (ER-beta) signaling pathway (AID 1259378; active = well fitted inhibition curve with a large enough effect in the signal ratio in the repeat runs, not every such curve was filed as active; the % refers to the signal ratio)
# Chain of Estrogen receptor beta (Homo sapiens) (Q92731 whole entry, looked up): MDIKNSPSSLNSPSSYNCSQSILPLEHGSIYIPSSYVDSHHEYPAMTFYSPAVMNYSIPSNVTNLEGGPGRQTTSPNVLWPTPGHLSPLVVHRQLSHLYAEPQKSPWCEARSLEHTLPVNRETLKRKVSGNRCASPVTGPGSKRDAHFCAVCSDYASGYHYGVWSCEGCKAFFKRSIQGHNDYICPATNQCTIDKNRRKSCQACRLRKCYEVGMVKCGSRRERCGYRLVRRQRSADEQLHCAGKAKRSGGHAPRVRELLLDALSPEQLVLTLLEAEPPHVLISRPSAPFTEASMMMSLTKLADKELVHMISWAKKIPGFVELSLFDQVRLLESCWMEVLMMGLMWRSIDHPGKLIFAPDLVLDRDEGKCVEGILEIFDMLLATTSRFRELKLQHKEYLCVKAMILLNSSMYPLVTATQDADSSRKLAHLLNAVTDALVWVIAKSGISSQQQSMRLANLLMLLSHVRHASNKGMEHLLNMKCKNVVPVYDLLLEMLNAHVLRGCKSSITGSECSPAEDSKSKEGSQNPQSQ
# Procedure, shortened: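 Antagonist mode: compounds added to beta-lactamase reporter HEK293T ER-beta-UAS cells stimulated with E2 (1nM final), 16 hr at 37C. LiveBLAzer B/G FRET substrate, 2 hours room temperature, fluorescence read-out.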
# [3] = qHTS assay to identify small molecule agonists of the androgen receptor (AR) signaling pathway in the presence of an antagonist - cell viability counter screen (AID 1259379; active = well fitted curve in the direction sought with a large enough effect in the repeat runs; an effect the other way counts as inactive or inconclusive;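 note: MDA-kb2 human breast cancer cells carrying an MMTV luciferase reporter; series mostly up to about 92 µM; nearly all actives have a fitted effect of over 25% in size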)
# Procedure, shortened: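 Cytotoxicity counter-screen run in the same wells as the nilutamide-challenged (3.0 µM final) AR agonist assay in MDA-kb2 cells. Compounds tested at 15 concentrations for 16 h, 37 °C without CO2; CellTiter-Fluor fluorescence read.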
# [4] = qHTS assay to identify small molecule agonists of the estrogen receptor beta (ER-beta) signaling pathway - cell viability counter screen (AID 1259380; active = well fitted curve in the direction sought with a large enough effect in the repeat runs; an effect the other way counts as inactive or inconclusive; note: nearly all actives have a fitted effect of over 30% in size)
# Procedure, shortened: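 Cell viability counter screen: CellTiter-Glo luminescence (30 min, room temperature) measured in the same wells as the beta-lactamase readout, after 16 hr compound exposure at 37C of ER-beta-bla HEK293T cells in 2% charcoal-stripped FBS medium.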
# [5] = qHTS assay to identify small molecule agonists of the estrogen receptor alpha (ER-alpha) signaling pathway in the presence of an antagonist - cell viability counter screen (AID 1259386; active = well fitted curve in the direction sought with a large enough effect in the repeat runs; an effect the other way counts as inactive or inconclusive; note: series mostly up to about 92 µM; nearly all actives have a fitted effect of over 30% in size)
# Procedure, shortened: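 Compounds tested at 15 concentrations for 22 h at 37C alongside 10.0nM (final) ICI-182,780 antagonist, in VM7Luc4E2 cells grown in phenol red-free, charcoal-stripped medium. Viability read by CellTiter-Fluor fluorescence after 1 h reagent incubation.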
# [6] = target: Progesterone receptor (Homo sapiens) (UniProt P06401); experiment: qHTS assay to identify small molecule agonists of the progesterone receptor (PR) signaling pathway (AID 1346784); note: nearly all actives have a fitted effect of over 30% in size
# Chain of Progesterone receptor (Homo sapiens) (P06401 whole entry, looked up): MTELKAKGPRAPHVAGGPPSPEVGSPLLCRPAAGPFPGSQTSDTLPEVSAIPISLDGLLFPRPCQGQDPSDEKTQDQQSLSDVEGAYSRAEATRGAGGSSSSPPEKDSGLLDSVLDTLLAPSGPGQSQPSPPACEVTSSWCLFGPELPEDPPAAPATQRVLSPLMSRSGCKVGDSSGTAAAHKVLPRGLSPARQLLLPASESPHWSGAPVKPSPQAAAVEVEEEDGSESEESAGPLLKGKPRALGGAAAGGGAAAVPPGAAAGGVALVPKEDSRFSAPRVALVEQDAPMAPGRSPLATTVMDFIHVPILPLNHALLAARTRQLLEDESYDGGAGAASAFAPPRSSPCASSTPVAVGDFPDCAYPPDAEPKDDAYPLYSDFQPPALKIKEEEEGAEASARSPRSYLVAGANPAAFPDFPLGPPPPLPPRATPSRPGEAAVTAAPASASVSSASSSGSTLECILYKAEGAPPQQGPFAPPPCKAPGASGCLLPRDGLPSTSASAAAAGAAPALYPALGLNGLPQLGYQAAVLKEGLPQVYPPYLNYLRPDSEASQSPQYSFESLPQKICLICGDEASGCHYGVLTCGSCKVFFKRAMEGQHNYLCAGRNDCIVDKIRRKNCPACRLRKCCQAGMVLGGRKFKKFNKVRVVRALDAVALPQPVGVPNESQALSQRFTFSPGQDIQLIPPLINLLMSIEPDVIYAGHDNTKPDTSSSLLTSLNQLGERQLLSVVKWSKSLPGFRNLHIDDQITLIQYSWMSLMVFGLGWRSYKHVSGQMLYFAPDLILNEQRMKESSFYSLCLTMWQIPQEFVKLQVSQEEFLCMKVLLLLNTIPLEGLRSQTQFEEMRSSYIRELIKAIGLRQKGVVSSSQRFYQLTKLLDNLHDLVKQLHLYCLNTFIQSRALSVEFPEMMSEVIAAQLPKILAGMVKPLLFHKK
# Procedure, shortened: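 Agonist qHTS: compounds pinned onto 3,000 PR-UAS-bla HEK 293T cells per well in charcoal-stripped serum medium, 16hr at 37C, then beta-lactamase activity measured by LiveBLAzer FRET fluorescence after 2 hours at room temperature.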
# [7] = target: Progesterone receptor (Homo sapiens) (UniProt P06401); experiment: qHTS assay to identify small molecule antagonists of the progesterone receptor (PR) signaling pathway (AID 1346795; active = well fitted inhibition curve with a large enough effect in the signal ratio in the repeat runs, not every such curve was filed as active; the % refers to the signal ratio)
# Procedure, shortened: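 Antagonist mode with agonist R5020 at 1 nM final and 16 hr incubation at 37C. Reporter was beta-lactamase driven by UAS in HEK293T (PR-UAS-bla), 2% charcoal-stripped serum; signal from LiveBLAzer FRET substrate, 2 hr at room temperature.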
# [8] = qHTS assay to identify small molecule agonists of the progesterone receptor (PR) signaling pathway - cell viability counter screen (AID 1346799); note: nearly all actives have a fitted effect of over 45% in size; note: potency is the fitted concentration of half-maximal effect
# Procedure, shortened: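 Cytotoxicity measured by CellTiter-Glo luminescence (30 min, RT) in the same wells as the PR beta-lactamase agonist read. Those HEK293T cells had 16 h compound treatment at 37 C in 2% charcoal-stripped FBS medium.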
# [9] = qHTS assay to identify small molecule antagonists of the TGF-beta/Smad signaling pathway - cell viability counter screen (AID 1346824; active = well fitted curve in the direction sought with a large enough effect in the repeat runs; an effect the other way counts as inactive or inconclusive; note: nearly all actives have a fitted effect of over 50% in size)
# Procedure, shortened: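 Cytotoxicity counter-screen run in the same wells as the beta-lactamase Smad reporter read: CellTiter-Glo luminescence after 30 min at room temperature. HEK 293T SBE-bla cells had 5 hr compound exposure at 37 C with TGF-beta1 (0.25 ng/mL stock).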
# [10] = qHTS assay to identify small molecule agonists of the TGF-beta/Smad signaling pathway - cell viability counter screen (AID 1346829; active = well fitted curve in the direction sought with a large enough effect in the repeat runs; an effect the other way counts as inactive or inconclusive; note: top concentration of the series differs between compounds; nearly all actives have a fitted effect of over 45% in size)
# Procedure, shortened: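 Same-well cytotoxicity: CellTiter-Glo added after the 2 hr room-temperature beta-lactamase substrate step, luminescence measured 30 min later; cells had 5 hr of compound at 37 C.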
# [11] = qHTS assay to identify small molecule agonists of the TGF-beta/Smad signaling pathway (AID 1346859; active = well fitted activation curve with a large enough effect in the signal ratio in the repeat runs, not every such curve was filed as active; the % refers to the signal ratio; note: series mostly up to about 77 µM)
# Procedure, shortened: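 Fluorescence (ex 405 nm; em 460 and 530 nm) was read 2 h after LiveBLAzer FRET substrate at RT. The preceding compound treatment of overnight-plated SBE-bla HEK293T cells lasted 5 h at 37 C.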
# [12] = target: Thyrotropin-releasing hormone receptor (Homo sapiens) (UniProt P34981); experiment: qHTS assay to identify small molecule antagonists of the thyrotropin-releasing hormone receptor (TRHR) signaling pathway (AID 1346877; active = well fitted inhibition curve with a large enough effect in the repeat runs, not every such curve was filed as active; note: series mostly up to about 51 µM)
# Chain of Thyrotropin-releasing hormone receptor (Homo sapiens) (P34981 whole entry, looked up): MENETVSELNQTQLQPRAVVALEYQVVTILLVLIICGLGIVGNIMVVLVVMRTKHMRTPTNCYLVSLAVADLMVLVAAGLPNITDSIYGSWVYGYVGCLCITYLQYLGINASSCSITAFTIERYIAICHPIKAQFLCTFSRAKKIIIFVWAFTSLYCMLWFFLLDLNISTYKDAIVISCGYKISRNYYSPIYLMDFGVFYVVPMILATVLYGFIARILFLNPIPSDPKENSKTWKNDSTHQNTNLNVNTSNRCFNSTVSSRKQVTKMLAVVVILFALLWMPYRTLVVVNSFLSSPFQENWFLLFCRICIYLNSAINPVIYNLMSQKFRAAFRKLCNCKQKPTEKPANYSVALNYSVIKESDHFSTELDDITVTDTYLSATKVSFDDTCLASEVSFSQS
# Procedure, shortened: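 Antagonist mode: after a 5 min room-temperature compound exposure, cells were stimulated with 1 nM (final) TRH. Dye-loaded TRHR-HEK293 cells were used, and calcium-dependent fluorescence was followed for 3 min, with 15-point titrations run in triplicate.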
# [13] = target: Thyrotropin-releasing hormone receptor (Homo sapiens) (UniProt P34981); experiment: qHTS assay to identify small molecule agonists of the thyrotropin-releasing hormone receptor (TRHR) signaling pathway (AID 1346891); note: series mostly up to about 58 µM
# Procedure, shortened: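 Agonist-mode intracellular calcium readout: kinetic fluorescence over 3 min at 1 s intervals after compound addition to TRHR-HEK293 cells (18 h seeded, 2 h dye-loaded at 37 C). Fifteen concentrations, triplicates.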
# [14] = qHTS assay to identify small molecule antagonists of the estrogen receptor beta (ER-beta) signaling pathway - cell viability counter screen (AID 1259382; active = well fitted curve in the direction sought with a large enough effect in the repeat runs; an effect the other way counts as inactive or inconclusive;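 note: HEK293T cells carrying ER-beta-UAS-bla reporter stimulated with estradiol; series mostly up to about 92 µM; nearly all actives have a fitted effect of over 55% in size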)
# Procedure, shortened: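 Cytotoxicity was measured in the same wells by CellTiter-Glo luminescence after 30 min at room temperature. Cells were ER-beta-bla HEK293T in charcoal-stripped serum, given compound together with 1 nM E2 and incubated 16 h at 37C.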
# [15] = target: Estrogen receptor (Homo sapiens) (UniProt P03372); experiment: qHTS assay to identify small molecule agonists of the estrogen receptor alpha (ER-alpha) signaling pathway in the presence of an antagonist (AID 1259383); note: top concentration of the series differs between compounds; nearly all actives have a fitted effect of over 15% in size
# Chain of Estrogen receptor (Homo sapiens) (P03372 whole entry, looked up): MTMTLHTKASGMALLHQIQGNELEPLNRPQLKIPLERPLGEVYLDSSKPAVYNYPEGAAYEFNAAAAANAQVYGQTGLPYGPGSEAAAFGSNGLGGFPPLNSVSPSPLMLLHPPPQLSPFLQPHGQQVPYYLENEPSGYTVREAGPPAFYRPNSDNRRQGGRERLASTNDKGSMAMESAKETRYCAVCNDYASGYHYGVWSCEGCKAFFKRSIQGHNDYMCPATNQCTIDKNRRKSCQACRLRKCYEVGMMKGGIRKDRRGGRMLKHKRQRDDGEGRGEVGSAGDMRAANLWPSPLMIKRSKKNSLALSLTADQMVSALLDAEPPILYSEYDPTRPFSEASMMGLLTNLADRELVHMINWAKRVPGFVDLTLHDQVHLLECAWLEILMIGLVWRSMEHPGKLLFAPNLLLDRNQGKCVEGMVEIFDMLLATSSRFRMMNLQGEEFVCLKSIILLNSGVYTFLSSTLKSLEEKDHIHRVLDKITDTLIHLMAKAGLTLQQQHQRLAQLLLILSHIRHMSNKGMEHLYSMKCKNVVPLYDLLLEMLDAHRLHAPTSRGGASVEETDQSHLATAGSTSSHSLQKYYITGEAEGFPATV
# Procedure, shortened: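 Agonist-mode confirmation run in the presence of 10.0nM (final) ICI-182,780 antagonist. The reporter was ERE-driven luciferase in VM7Luc4E2 cells, grown in charcoal-stripped serum. Cells were exposed to 15-concentration compound series for 22hr, then ONE-Glo luminescence was read.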
# [16] = qHTS assay to identify small molecule agonists or antagonists of the thyroid stimulating hormone receptor (TSHR) signaling pathway - wild type cell line counter screen (AID 1259384)
# Procedure, shortened: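 Counter screen in untransfected Hek293: compounds (15-point titration, triplicate) plus phosphodiesterase inhibitor Ro20-1724 added after 18 h plating; 30 min RT. Intracellular cAMP via competitive d2/cryptate immunoassay, 1 h incubation.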
# [17] = target: Thyrotropin receptor (Homo sapiens) (UniProt P16473); experiment: qHTS assay to identify small molecule antagonists of the thyroid stimulating hormone receptor (TSHR) signaling pathway (AID 1259385); note: nearly all actives have a fitted effect of over 20% in size
# Chain of Thyrotropin receptor (Homo sapiens) (P16473 whole entry, looked up): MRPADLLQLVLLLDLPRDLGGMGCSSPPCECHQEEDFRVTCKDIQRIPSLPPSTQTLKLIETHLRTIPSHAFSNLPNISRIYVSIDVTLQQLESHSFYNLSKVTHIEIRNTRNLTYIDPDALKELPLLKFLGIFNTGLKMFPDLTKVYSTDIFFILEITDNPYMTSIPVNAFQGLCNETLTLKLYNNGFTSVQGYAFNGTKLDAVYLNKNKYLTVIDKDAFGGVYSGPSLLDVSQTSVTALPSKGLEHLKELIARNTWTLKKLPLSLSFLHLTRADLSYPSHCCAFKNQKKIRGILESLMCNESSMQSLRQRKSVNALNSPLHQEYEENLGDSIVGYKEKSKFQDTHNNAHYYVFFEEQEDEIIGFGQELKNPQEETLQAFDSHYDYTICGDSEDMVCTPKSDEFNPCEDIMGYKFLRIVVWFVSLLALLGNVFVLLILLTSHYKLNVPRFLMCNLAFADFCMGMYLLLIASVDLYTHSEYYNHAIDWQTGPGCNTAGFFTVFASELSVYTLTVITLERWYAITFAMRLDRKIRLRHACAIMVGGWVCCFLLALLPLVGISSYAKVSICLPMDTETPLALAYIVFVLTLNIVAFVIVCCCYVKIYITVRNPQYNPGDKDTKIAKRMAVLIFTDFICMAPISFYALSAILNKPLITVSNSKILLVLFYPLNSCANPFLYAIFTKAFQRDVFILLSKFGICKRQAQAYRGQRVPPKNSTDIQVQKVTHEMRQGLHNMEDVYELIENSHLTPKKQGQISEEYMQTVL
# Procedure, shortened: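 Antagonist mode: compound-treated TSHR-expressing HEK293 cells were stimulated with 1.5 ng/mL TSH (final) in presence of Ro20-1724 for 30 min at RT. HTRF cAMP detection after 1 h; each compound tested at 15 concentrations, triplicate.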
# [18] = qHTS assay to identify small molecule antagonists of the progesterone receptor (PR) signaling pathway - cell viability counter screen (AID 1346798; active = well fitted curve in the direction sought with a large enough effect in the repeat runs; an effect the other way counts as inactive or inconclusive; note: nearly all actives have a fitted effect of over 50% in size; note: potency is the fitted concentration of half-maximal effect)
# Procedure, shortened: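 Cytotoxicity read as CellTiter-Glo luminescence (30 min, room temperature) in the same wells as the beta-lactamase readout. HEK293T PR-UAS-bla cells in charcoal-stripped 2% FBS received compound and R5020, then 16 h at 37C, 5% CO2.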
# [19] = target: Androgen receptor (Homo sapiens) (UniProt P10275); experiment: qHTS assay to identify small molecule agonists of the androgen receptor (AR) signaling pathway in the presence of an antagonist (AID 1259381); note: nearly all actives have a fitted effect of over 15% in size
# Chain of Androgen receptor (Homo sapiens) (P10275 whole entry, looked up): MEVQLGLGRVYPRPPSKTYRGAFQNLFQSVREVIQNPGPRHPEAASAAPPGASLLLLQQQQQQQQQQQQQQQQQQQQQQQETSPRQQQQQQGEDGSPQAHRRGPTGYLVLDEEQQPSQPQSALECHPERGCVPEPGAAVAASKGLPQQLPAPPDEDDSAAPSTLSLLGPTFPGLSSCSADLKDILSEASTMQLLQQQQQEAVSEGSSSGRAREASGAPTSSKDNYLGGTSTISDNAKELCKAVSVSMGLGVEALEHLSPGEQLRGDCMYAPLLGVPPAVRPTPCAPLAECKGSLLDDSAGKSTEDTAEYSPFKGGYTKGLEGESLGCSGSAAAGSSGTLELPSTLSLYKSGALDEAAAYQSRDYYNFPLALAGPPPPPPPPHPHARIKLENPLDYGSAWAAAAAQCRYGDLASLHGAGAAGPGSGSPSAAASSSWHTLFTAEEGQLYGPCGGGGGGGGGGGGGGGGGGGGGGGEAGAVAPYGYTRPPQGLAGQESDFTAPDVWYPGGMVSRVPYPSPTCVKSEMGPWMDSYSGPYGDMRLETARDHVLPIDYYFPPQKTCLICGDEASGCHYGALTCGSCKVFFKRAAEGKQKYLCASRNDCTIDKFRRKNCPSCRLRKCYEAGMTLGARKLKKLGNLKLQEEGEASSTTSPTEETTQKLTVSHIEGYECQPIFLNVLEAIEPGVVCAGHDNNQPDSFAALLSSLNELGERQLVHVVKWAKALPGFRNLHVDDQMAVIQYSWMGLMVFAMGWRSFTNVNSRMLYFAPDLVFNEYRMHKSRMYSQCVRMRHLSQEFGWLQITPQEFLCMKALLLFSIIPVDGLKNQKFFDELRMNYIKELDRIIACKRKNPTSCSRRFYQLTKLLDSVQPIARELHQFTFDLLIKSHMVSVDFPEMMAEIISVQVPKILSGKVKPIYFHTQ
# Procedure, shortened: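 Agonist-mode confirmation run against 3.0 uM final nilutamide: compounds titrated at 15 concentrations onto MDA-kb2 MMTV-luciferase reporter cells. Luminescence measured with ONE-Glo following 16 hr incubation, 37C, 0% CO2.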
Compound,Potency [1],Potency [2],Potency [3],Potency [4],Potency [5],Potency [6],Potency [7],Potency [8],Potency [9],outcome [10],outcome [11],outcome [12],outcome [13],Potency [14],Potency [15],Potency [16],Potency [17],Potency [18],Potency [19]
CN(N=O)C(N)=O,inactive,inactive,inactive,inactive,inactive,inactive,inactive,inactive,inactive,inactive,inactive,inactive,inactive,–,–,–,–,–,–
CCOc1nc(C(Cl)(Cl)Cl)ns1,inactive,inactive,inactive,–,inactive,inactive,inactive,inactive,inactive,inactive,inactive,inactive,inactive,inactive,inactive,inactive,inactive,inactive,–
O=NN1CCCCC1,inactive,–,inactive,inactive,inactive,inactive,inactive,inactive,inactive,inactive,inactive,inactive,inactive,inactive,–,inactive,inactive,inactive,inactive
CCCCOP(=O)(O)OCCCC,inactive,–,inactive,inactive,–,inactive,–,inactive,inactive,inactive,inactive,inactive,inactive,inactive,inactive,inactive,inactive,inactive,inactive
CC(=O)C(Cl)Cl,inactive,–,inactive,inactive,–,inactive,inactive,inactive,inactive,inactive,inactive,–,–,inactive,inactive,inactive,inactive,inactive,–
Nc1n[nH]c(N)n1,inactive,inactive,–,inactive,inactive,inactive,–,inactive,inactive,inactive,inactive,inactive,inactive,inactive,–,inactive,inactive,–,–
Oc1c(Cl)cccc1Cl,inactive,–,inactive,inactive,inactive,inactive,inactive,inactive,inactive,inactive,inactive,inactive,inactive,inactive,inactive,inactive,inactive,inactive,–
CC(=O)CCc1ccc2c(c1)OCO2,inactive,–,inactive,inactive,inactive,inactive,inactive,–,inactive,inactive,inactive,inactive,inactive,inactive,inactive,inactive,inactive,inactive,–
C1CCC(C2CCCCC2)CC1,inactive,inactive,inactive,–,inactive,inactive,–,8.63 µM (active),inactive,inactive,inactive,inactive,inactive,–,inactive,inactive,inactive,15.4 µM (active),–
